Measured values from PubChem BioAssay (NCI).
Compounds without any hit were thinned out: in the full panel of roughly 83,000, 20% have a hit.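 Interpretation: 100, growth as untreated; towards 0, rising growth inhibition; 0, no net growth; 0 to -100, cell death. Compounds scoring below 10 were considered active.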 Unmarked numbers belong to inactive results. Activity calls are given as the source filed them.

Each compound was assayed on HS 578T breast (assay: NCI-60 one-dose screen, 48 h (100 = growth as untreated, 0 = no growth, -100 = all killed)). Details: 10 µM unless noted.

Compound | growth
COc1ccc(COC(C)=O)cc1 | 105%
COC(=O)CCC1=C(CC(=O)OC)C(C)=N/C1=C\c1[nH]c(-c2ccc[nH]2)cc1OC | 52.2%
O=C(/C(=N/O)S(=O)(=O)c1ccccc1)c1cccs1 | 118%
COc1cc(OC)c2cc(C(=O)O)c(=O)oc2c1 | 134%
CN(CCOc1ccc(CC2SC(=O)NC2=O)cc1)c1ccccn1 (stereo unspecified) | 100%
CCC(C)CC(C)C(=O)c1c(O)ccn(O)c1=O (stereo unspecified) | 62%
O=C(CSc1nc2c(n1Nc1ccccc1)-c1ccccc1SC2)Nc1nc(-c2ccc(Cl)cc2)cs1 | 23.4%
Cc1[nH]n(C(N)=S)c(=O)c1N=Nc1ccc(F)c(Cl)c1 | 127%
Clc1cccc(Cc2cn3cc(-c4ccccc4)nc3s2)c1 | 76.8%
NC(=O)N/N=C/c1ccc(Br)o1 | 109%
C[n+]1c2ccccc2c(NC2CCNCC2)c2[nH]c3ccccc3c21 | -38% (active)
[O-]/[N+](=C\C=C\c1ccccc1)c1ccccc1 | 130%
CCCn1cnc2c1c(=O)n(CCCCC(C)=O)c(=O)n2C | 104%
O=C1/C(=C/c2ccc3cccc(Cl)c3n2)SC(=S)N1CCc1ccc(O)cc1 | 73.8%
CN=C(NC)N/N=C(C)\C=N\NC(=NC)NC | 102%
CCN(CC)CCCNCCCNc1cc(OC)cc2cccnc12 | 94.9%
COc1cc2c(cc1OCCCOc1ccc(-c3cc4ccccc4c4ccccc34)cc1)N=C[C@@H]1CCCN1C2=O | -15.3% (active)
Nc1ccc(C2=NN(c3ccccc3)C(c3ccc(Cl)cc3)C2)cc1 (stereo unspecified) | 102%
O=C1C[C@@H]2/C(=C(O)\C=C\c3ccccc3)C(=O)C=C[C@@H]2O1 | -2.33% (active)

Compound | growth
COc1ccc(-c2cc(C(=O)Nc3nc4cc(C)c(C)cc4s3)nc3cc(-c4ccccc4)nn23)cc1OC | 111%
CCC(=O)Nc1ccccc1C#C/C=C\C#Cc1ccccc1C(F)(F)F | 17.1%
Oc1ccccc1C=Nc1ccccc1N=Cc1ccccc1O.[Cu+2] | 137%
CCOc1cccc(C2CC(=O)Nc3cc4c(cc32)OCO4)c1 (stereo unspecified) | 91.6%
NC(N)=NN=c1c(=O)c2ccccc2c1=O | 109%
O=[N+]([O-])c1ccc(Oc2cccc(C(F)(F)F)c2)c([N+](=O)[O-])c1 | 105%
CCCCCCCCCCCCNc1ncnc2[nH]ncc12 | 92.4%
Cc1ccc2c(c1)C(=O)/C(=C/c1ncc([N+](=O)[O-])n1C)O2 | -10.2% (active)
O=C(/C=C/c1cccnc1)NCCCCC1CCCN(C(=O)c2ccccc2)C1 (stereo unspecified) | 52.2%
O=C(/C=C/c1cccnc1)/C=C/c1cccnc1 | -16% (active)
COc1ccc(-n2nnc(C(=O)O)c2-c2cc(OC)c(OC)c(OC)c2)cc1 | 102%
COc1cc2c(cc1OCCCCCn1c(-c3ccc(OCc4ccccc4)cc3)nc3cc(N4CCOCC4)ccc31)N=C[C@@H]1CCCN1C2=O | 12.4%
O=C1C(=O)c2ccc(Br)cc2-c2cc(Br)ccc21 | 86.4%
CCC(C)CC(C)C(=O)c1c(O)ccn(OC)c1=O (stereo unspecified) | 93.2%
NNC(=O)NO | 96.6%
COc1ccc(C2CC(c3cccc(Nc4ccnc5cc(Cl)ccc45)c3)=NN2C=O)cc1 (stereo unspecified) | -3.1% (active)
C=CC1=C(C(=O)O)N2C(=O)[C@@H](NC(=O)/C(=N\O)c3csc(N)n3)[C@H]2SC1 (stereo in doubt) | 103%
CC(=O)Oc1ccc(C2OC(c3ccc4ccccc4c3OC(C)=O)=NN2C(C)=O)c(OC(C)=O)c1 (stereo unspecified) | 59.7%
Cc1ccc(NC(=O)COC(=O)c2ccc(S(=O)(=O)N3CCCCCC3)cc2)cc1 | 113%

What follows are compounds tested on NCI/ADR-RES ovarian in the same assay as above. Details: 10 µM unless noted.

Compound | growth
COc1ccc(COC(C)=O)cc1 | 116%
COC(=O)CCC1=C(CC(=O)OC)C(C)=N/C1=C\c1[nH]c(-c2ccc[nH]2)cc1OC | 17.5%
O=C(/C(=N/O)S(=O)(=O)c1ccccc1)c1cccs1 | 97.3%
COc1cc(OC)c2cc(C(=O)O)c(=O)oc2c1 | 112%
CN(CCOc1ccc(CC2SC(=O)NC2=O)cc1)c1ccccn1 (stereo unspecified) | 101%
CCC(C)CC(C)C(=O)c1c(O)ccn(O)c1=O (stereo unspecified) | 4.73% (active)
O=C(CSc1nc2c(n1Nc1ccccc1)-c1ccccc1SC2)Nc1nc(-c2ccc(Cl)cc2)cs1 | 66%
Cc1[nH]n(C(N)=S)c(=O)c1N=Nc1ccc(F)c(Cl)c1 | 117%
Clc1cccc(Cc2cn3cc(-c4ccccc4)nc3s2)c1 | 60.2%
NC(=O)N/N=C/c1ccc(Br)o1 | 105%
C[n+]1c2ccccc2c(NC2CCNCC2)c2[nH]c3ccccc3c21 | 96.5%
[O-]/[N+](=C\C=C\c1ccccc1)c1ccccc1 | 103%
CCCn1cnc2c1c(=O)n(CCCCC(C)=O)c(=O)n2C | 108%
O=C1/C(=C/c2ccc3cccc(Cl)c3n2)SC(=S)N1CCc1ccc(O)cc1 | 93%
CN=C(NC)N/N=C(C)\C=N\NC(=NC)NC | 107%
CCN(CC)CCCNCCCNc1cc(OC)cc2cccnc12 | 93.2%
COc1cc2c(cc1OCCCOc1ccc(-c3cc4ccccc4c4ccccc34)cc1)N=C[C@@H]1CCCN1C2=O | -46.1% (active)
Nc1ccc(C2=NN(c3ccccc3)C(c3ccc(Cl)cc3)C2)cc1 (stereo unspecified) | 89.6%
O=C1C[C@@H]2/C(=C(O)\C=C\c3ccccc3)C(=O)C=C[C@@H]2O1 | 7.67% (active)

Compound | growth
COc1ccc(-c2cc(C(=O)Nc3nc4cc(C)c(C)cc4s3)nc3cc(-c4ccccc4)nn23)cc1OC | 102%
CCC(=O)Nc1ccccc1C#C/C=C\C#Cc1ccccc1C(F)(F)F | 27.2%
Oc1ccccc1C=Nc1ccccc1N=Cc1ccccc1O.[Cu+2] | 20.2%
CCOc1cccc(C2CC(=O)Nc3cc4c(cc32)OCO4)c1 (stereo unspecified) | 82.3%
NC(N)=NN=c1c(=O)c2ccccc2c1=O | 91.7%
O=[N+]([O-])c1ccc(Oc2cccc(C(F)(F)F)c2)c([N+](=O)[O-])c1 | 29.1%
CCCCCCCCCCCCNc1ncnc2[nH]ncc12 | 83.8%
Cc1ccc2c(c1)C(=O)/C(=C/c1ncc([N+](=O)[O-])n1C)O2 | -3.98% (active)
O=C(/C=C/c1cccnc1)NCCCCC1CCCN(C(=O)c2ccccc2)C1 (stereo unspecified) | 32.1%
O=C(/C=C/c1cccnc1)/C=C/c1cccnc1 | 32.2%
COc1ccc(-n2nnc(C(=O)O)c2-c2cc(OC)c(OC)c(OC)c2)cc1 | 109%
COc1cc2c(cc1OCCCCCn1c(-c3ccc(OCc4ccccc4)cc3)nc3cc(N4CCOCC4)ccc31)N=C[C@@H]1CCCN1C2=O | 23.8%
O=C1C(=O)c2ccc(Br)cc2-c2cc(Br)ccc21 | -29.2% (active)
CCC(C)CC(C)C(=O)c1c(O)ccn(OC)c1=O (stereo unspecified) | 57.1%
NNC(=O)NO | 109%
COc1ccc(C2CC(c3cccc(Nc4ccnc5cc(Cl)ccc45)c3)=NN2C=O)cc1 (stereo unspecified) | 8.68% (active)
C=CC1=C(C(=O)O)N2C(=O)[C@@H](NC(=O)/C(=N\O)c3csc(N)n3)[C@H]2SC1 (stereo in doubt) | 98%
CC(=O)Oc1ccc(C2OC(c3ccc4ccccc4c3OC(C)=O)=NN2C(C)=O)c(OC(C)=O)c1 (stereo unspecified) | 11.1%
Cc1ccc(NC(=O)COC(=O)c2ccc(S(=O)(=O)N3CCCCCC3)cc2)cc1 | 105%
